Results taken from PubChem BioAssay AID624352 (Sanford-Burnham Center for Chemical Genomics, 2012).
About 2,600 (0.72%) of roughly 360,000 compounds were called active. The sample holds actives, similar compounds and a random draw of the others, so the mix is not that of the screen. A number with no mark means an inactive call.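 Rule for the calls: active = inhibition of the luminescence signal of 40% or more relative to plate controls, in a single-dose primary screen at 18.75 µM; inactive = the rest.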

experiment: HIF-2a reporter inhibitors, primary screen, luminescence, 786-0 RCC cells (AID 624352); conditions: 786-0 RCC cells HIF-2a reporter, luciferase luminescence, overnight; at 18.8 µM; hits give high values

SMILES | inhibition
COc1cc(C(=O)NCc2nnc(SCC(=O)c3ccc(Cl)cc3)o2)cc(OC)c1OC | 5.32%
C[C@@H](NC(=O)[C@@H]1Cc2ccccc2CN1)C(=O)NC1CCCC1 | -3.06%
C=CCC[C@@H](Cc1ccc(F)cc1)C(=O)O[C@H](CNC(=O)[C@H](CC=C)CC(=O)N(CCO)Cc1ccccc1)c1ccccc1 | 12.7%
CC[C@@H](C)[C@H](NC(=O)CCc1c(C)c2cc3c4c(oc3c(C)c2oc1=O)CCCC4)C(=O)O | 56.9% (active)
CC(=O)Nc1c(-c2ccc(C)cc2)nc2ccc(Cl)cn12 | 4.44%
COCCN(C(=O)CCC(=O)Nc1ccccn1)C(C(=O)NCCC(C)C)c1ccc(OC)cc1 (stereo unspecified) | 12.7%
O=C(OC12CC3CC(CC(C3)C1)C2)c1ccc(NCc2cc(O)ccc2O)cc1 | 88.1% (active)
Cc1cccc(C)c1NC(=O)CCS(=O)(=O)c1cccc2nsnc12 | 4.25%
CCCCCCCCCCOC(=O)C[N+](C)(C)CC1CCCCC1O (stereo unspecified) | 7.58%
CN1OC[C@@H]2CN(S(=O)(=O)c3cccc4ccccc34)[C@H](c3ccc(N4CCCCC4)cc3)C[C@@H]21 | 7.35%
NCCCCCC(=O)N/N=C/c1ccc2nccnc2c1 | 7.39%
Cc1c(NC(=O)C(C)OC(=O)c2cc3c4ccccc4n(C)c3s2)c(=O)n(-c2ccccc2)n1C (stereo unspecified) | 4.75%
O=C(CNC(=O)c1cc(S(=O)(=O)N2CCOCC2)ccc1N1CCCC1)Nc1ccc(F)c(F)c1 | 3.34%
CC(C)(C)c1cc(C(=O)N/N=C/c2ccc([N+](=O)[O-])s2)n[nH]1 | 80.5% (active)
CC(C)OCCCNC(=O)CNC(=O)c1cccs1 | -6.91%
C/C(=C\c1ccccc1)C1NC(=O)c2c(sc3c2CCCC3)N1 (stereo unspecified) | -140%
COc1cccc2c(O)cc(=O)n(C)c12 | 19.6%
C[C@H](O)[C@@H]1C(=O)N2CCc3ccc(N4CCOCC4)cc3[C@@H]2C[C@@H]1N(C)C(=O)C(C)(C)C | -9.89%
CN(Cc1cccs1)C(=O)CN1C(=O)c2ccccc2S1(=O)=O | -66.1%
CC(=O)Nc1ccc(NC(=O)C(C)OC(=O)c2ccccc2C(=O)c2ccc(Cl)c([N+](=O)[O-])c2)cc1 (stereo unspecified) | 19.2%
O=C1CCC(C(=O)OCC(=O)Nc2ccc(OC(F)F)cc2)=NN1 | -7.05%
COCCNC(=O)c1ccc2c(c1)ncn2-c1ccc(C)c(Cl)c1 | -31.7%
CC(C)(C)c1ccc(Oc2ccc(N)cc2)cc1 | 94.1% (active)

SMILES | inhibition
CCOC(=O)C(=Cc1ccccc1)C(=O)c1ccccc1 | 86.9% (active)
COc1cc2c(cc1O)C(SC)=NC(C)(C)C2 | 89.4% (active)
CC(=O)OCC1(O)CC23CCC4c5ccoc5CCC4(C)C2CCC1C3 (stereo unspecified) | 7.41%
CC(C)(O)C1=C[N+](=O)CC=C1 | -0.393%
Cc1cc(Cl)c(S(=O)(=O)Nc2ccc3c(c2)OCCO3)cc1OCC(N)=O | 43.7% (active)
O=C(Oc1ccc(-c2nc(-c3ccccn3)no2)cc1)c1ccccc1 | 42.3% (active)
CCCc1cc(-c2n[nH]c(=S)n2CC)c2ccccc2n1 | 25.6%
COc1cc(C(O)c2nc(-c3cccc(C(=O)O)c3)cs2)ccc1F (stereo unspecified) | -9.8%
CCc1cc(CNC(=O)CC2C(=O)NCCN2Cc2ccccc2C(F)(F)F)on1 (stereo unspecified) | 7.76%
O=C(NCCc1cccc(F)c1)C1CC(O)CN1C(=O)Nc1ccccc1 (stereo unspecified) | 17.9%
CCC(=O)N(Cc1cc2ccccc2[nH]c1=O)c1ccc(OC)cc1 | 20.9%
FC(F)(F)c1nnc2c3ccccc3c(Cl)nn12 | 16.8%
COc1ccccc1CCNC(=O)C1CCN(C(=O)/C=C/c2ccccc2)CC1 | -5.61%
CC(C)C1Nc2c(C(=O)O)cccc2C(Nc2ccccc2C(=O)O)C1(C)C (stereo unspecified) | 19%
C=CCN1C(=NC(=O)COc2ccccc2)SC2CS(=O)(=O)CC21 (stereo unspecified) | 4.93%
COC(=O)CCNc1ccc2c(c1)OCCO2 | 42% (active)
O=C(NCc1cccnc1)C12CC3CC(CC(C3)C1)C2 | 21.4%
O=C(CN1C(=O)/C(=C\c2ccc(C(F)(F)F)cc2)Sc2ccccc21)NCc1ccco1 | -23.3%
CCc1c(N=O)c(-c2ccccc2)n(O)[n+]1[O-] | -2.82%
Cc1cc(NS(=O)(=O)c2ccc(NC(=S)NC(=O)c3ccc(F)cc3Cl)cc2)no1 | 21.4%
Cc1ccc(CNC(=O)COC(=O)C2CCC2)cc1 | 2.35%
COC(=O)c1ccc(OC(=O)c2cnccn2)cc1 | 17.4%
O=C(Cc1cccc2ccccc12)NNC(=O)Nc1ccc(Cl)cc1 | -196%
